SMILES strings stand for the structures. “And” between values parts separate entries of the source, which are not always exact repeats. Identical values can stand only once. Records with an inconclusive call do not appear. Entries that show only a call come without a potency. The source made the active and inactive calls. Calls follow the shape of the dose curve; as a rule, active = well fitted cell-killing curve with a large enough effect in the repeat runs; inconclusive = weak or mixed curves, or effect the other way; inactive = no such curve, though single readings can be large or run the other way.
Potency is read from the fitted curve at half-maximal effect.

A short description of this assay: qHTS assay to identify small molecule agonists of the RXR signaling pathway - cell viability counter screen (AID 1159529). Also: nearly all actives have a fitted effect of over 50% in size. The following applies: RXR-alpha-bla HEK293T viability, CellTiter-Glo, 16 h; series mostly up to 76.8 µM. The gist of the method:
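In this parallel viability measure, GeneBLAzer RXR-alpha HEK 293T cells (2% charcoal-stripped FBS) were given a 5 hr preincubation, treated with compounds 16 hr at 37 C, and read by CellTiter-Glo luminescence.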
On the technique in general: Quantitative high-throughput screening tests each substance at several concentrations.
As to `O=C1C(c2[nH]c3ccc(S(=O)(=O)O)cc3c2O)=Nc2ccc(S(=O)(=O)O)cc21`, the Potency result is “inactive”. For the molecule `CC(=O)[C@H]1CC[C@H]2[C@@H]3CCC4=CC(=O)CC[C@]4(C)[C@H]3CC[C@]12C`, the Potency was 38.7 µM (active) and 43.6 µM (active). Take `CC(=O)CC(=O)Nc1ccc(S(=O)(=O)O)cc1`: the Potency result is “inactive”.

Regarding `CCN(CC)C(=O)c1cc(S(=O)(=O)Cc2ccccc2)c(N2CCC(c3ccccc3)CC2)cc1N(CC)CCN(C)C`, the Potency was 15.3 µM (active). The same measure for `COC(=O)C1=C(C)NC(C)=C(C(=O)OCCN2CCN(C(c3ccccc3)c3ccccc3)CC2)C1c1cccc([N+](=O)[O-])c1` (stereo unspecified): “inactive”; for `CCCC(=O)OCOC(=O)C1=C(C)NC(C)=C(C(=O)OC)C1c1cccc(Cl)c1Cl` (stereo unspecified): “inactive”; for `CC/C=C\CCCCCO`: “inactive”.

With `C=CC(C)(CCC=C(C)C)OC=O` (stereo unspecified), the Potency entry was “inactive”. Under `CCCC1CCC(=O)CC1` stands “inactive”. Turning to `CN(C)c1ccc(C(=C2C=CC(=[N+](C)C)C=C2)c2ccc(N(C)C)cc2)cc1`, the Potency was 13.7 µM (active) and 19.5 µM (active) and 19 µM (active). For `Nc1nc(N)nc(-c2cc(Cl)ccc2Cl)n1`, the Potency entry was “inactive”. The same measure for `C=C(CC)C(=O)c1ccc(OCC(=O)O)c(Cl)c1Cl`: “inactive”; for `COc1ccc2cc1Oc1ccc(cc1)C[C@H]1c3c(cc4c(c3Oc3cc5c(cc3OC)CCN(C)[C@@H]5C2)OCO4)CCN1C`: 23.9 µM (active); for `Oc1ccccc1O`: “inactive”. With `CC1=CCC(=C(C)C)CC1`, the Potency entry was “inactive”. `CCCCCCCCCCOC(=O)c1ccccc1C(=O)OCCCCCCCC`: the Potency result was “inactive”.

(Values after PubChem BioAssay (Tox21).)
